The values below come from PubChem BioAssay AID940 (Emory University Molecular Libraries Screening Center, 2007).

Where “and” joins values, the source holds several entries; their conditions need not be identical. Identical values can stand only once. About 2,200 (0.85%) of roughly 260,000 compounds were called active.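 The calls were made as follows: active = compounds whose cAMP rise, as percent of the full-agonist control response, exceeds 60; inactive = the rest.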 This excerpt belongs to a sample that is enriched for actives. The source holds several records for some structures; these can differ, active in one and inactive in another.

The target of this test is Prostaglandin E2 receptor EP2 subtype (Homo sapiens) (UniProt P43116). The test is described as follows: modulation of human EP2 prostaglandin signaling – cell-based, HTRF cAMP, PGE2 stimulation, primary screen (AID 940).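 Also: rat C6 glioma line stably carrying human EP2 under a CMV promoter; the protocol text gives 20 µM as final concentration; 100% = response of wells given 1 µM PGE2.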 The following applies: EP2-expressing cells, cAMP HTRF FRET, PGE2 co-stimulation; at 25 µM; stronger effect = higher value. For orientation: TR-FRET usually uses a lanthanide donor and a delayed reading to cut background.
Chain of Prostaglandin E2 receptor EP2 subtype (Homo sapiens) (P43116 whole entry, looked up): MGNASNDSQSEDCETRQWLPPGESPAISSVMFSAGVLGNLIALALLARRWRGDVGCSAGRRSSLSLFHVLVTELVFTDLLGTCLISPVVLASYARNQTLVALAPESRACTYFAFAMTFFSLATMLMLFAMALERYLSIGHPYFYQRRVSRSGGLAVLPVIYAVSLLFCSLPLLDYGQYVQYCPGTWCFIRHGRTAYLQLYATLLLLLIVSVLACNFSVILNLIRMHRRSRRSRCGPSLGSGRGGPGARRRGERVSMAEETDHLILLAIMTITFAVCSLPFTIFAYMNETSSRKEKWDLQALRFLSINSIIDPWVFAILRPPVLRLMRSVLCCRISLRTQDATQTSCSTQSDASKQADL
For the molecule `Cc1nc(N)[nH]c(=O)c1Oc1cccc(C(F)(F)F)c1`, the induction is 22.3% (inactive). With `CC1(C)CC2CC(C)(CN2C(=O)c2ccc(Cl)cc2)C1` (centres undefined), the induction was -5% (inactive). The figure for `COC(=O)c1ccccc1NC(=O)CSc1nnnn1C` is 20.6% (inactive) and 0.97% (inactive); for `CSc1nc2ccccc2c(=O)n1Cc1ccc(F)cc1` it is 80.8% (active); for `COc1ccc(C2(C(=O)N3CCC(n4cnc5cccnc54)CC3)CCCC2)cc1` it is 11.4% (inactive). `CN(C(=O)C1CCCCC1)c1nc(-c2ccc(Cl)cc2)cs1`: the induction is -0.87% (inactive). Take `O=c1cc(N2CCCCC2)c(-c2ccccc2)nn1Cc1cccc(F)c1`: the induction is 90% (active). For `Cc1cccc(-n2c(C)c3c(C)nnc(C)c3c2C)c1`, the induction is -24.2% (inactive).

Take `CCN(CC)C(=O)CSc1nc2c(C)c(C)ccc2cc1C#N`: the induction is 27.6% (inactive). Regarding `Cc1sc2ncnc(NCC(=O)O)c2c1C`, the induction is 2.64% (inactive). With `CC[C@H]1OC(=O)[C@H](C)[C@@H](O[C@H]2C[C@@](C)(OC)[C@@H](O)[C@H](C)O2)[C@H](C)[C@@H](O[C@@H]2O[C@H](C)C[C@H](N(C)C)[C@H]2O)[C@](C)(O)C[C@@H](C)[C@@H]2N[C@@H](COCCOC)O[C@H]([C@H]2C)[C@]1(C)O`, the induction is 64.2% (active) and 17.8% (inactive). `COc1cc(NC(=O)CSc2ncnc3c2sc2nc4cc(C)ccc4cc23)cc(OC)c1`: the induction was -7.45% (inactive). For the molecule `COc1cc(C#N)ccc1OCc1nc(-c2ccccc2)no1`, the induction was -64.5% (inactive). Regarding `CN(C)CCOc1ccc(Cl)cc1C(C)(C)C`, the induction was -0.86% (inactive). With `NNC(=O)COc1ccc(C2SCCS2)cc1`, the induction was -9.97% (inactive). For the molecule `CCn1c(SCC(=O)Nc2cccc3ccccc23)nc2c1c(=O)n(C)c(=O)n2C`, the induction is -26.4% (inactive). In the case of `Cc1cc2c(cc3c(=O)n(CC(=O)N(Cc4ccncc4)C4CC4)nc(C)n32)s1`, the induction is 41.2% (inactive). On to `Cc1ccc(NC(=O)CSc2nnnn2-c2ccc3c(c2)OCO3)cc1`, for which the induction is -41.6% (inactive). The figure for `c1ccc(-c2cc(N3CCCCC3)c3ccccc3n2)cc1` is 40.2% (inactive); for `CC(C)c1nc(N2CCOCC2)c(C#N)c2c1COC(C)(C)C2` it is -103% (inactive). As for `COc1ccc(N(C(C)C(=O)N2CCN(C)CC2)S(C)(=O)=O)cc1` (centres undefined), the induction was -14.6% (inactive). With `COc1cccc(CN2CCC(C(=O)NC(C)(C)C)CC2)c1O`, the induction was -12.3% (inactive).

Turning to `O=C(Cn1nc(-c2ccncc2)oc1=O)N1CCCCC1`, the induction was -10.9% (inactive). Take `O=[N+]([O-])c1ccc(Sc2nc3c(c(C(F)(F)F)n2)CCCC3)nc1`: the induction is 34.3% (inactive). For `CCOC(=O)c1c(-c2cccc(N)c2)cn2ccccc12`, the induction is -32.9% (inactive).

For the molecule `C=CC1(C)CC(=O)C2(O)C(C)(O1)C(OC(C)=O)C(O)C1C(C)(C)CCC(O)C12C` (centres undefined), the induction is 102% (active). `COc1cccc(NC(=O)c2ccccc2SC)c1`: the induction was 61.4% (active).

As for `CCOC(=O)c1c(CN2CCOCC2)nc2ccc(Cl)cc2c1-c1ccccc1`, the induction is 22.7% (inactive).

In the case of `COCCNCC(=O)N1CCc2ccccc21`, the induction is 10.7% (inactive). The figure for `Cc1cc2c(s1)c1cnn(CC(=O)NC(C)C)c(=O)c1n2C` is -39.8% (inactive). For the molecule `Cc1nc(NCCN)c(C#N)c2c1COC(C)(C)C2`, the induction was 14.1% (inactive). For `O=P(O)(CP(=O)(c1ccccc1)c1ccccc1)c1ccccc1O`, the induction is -5.29% (inactive). Take `Cc1ccc(C2(O)CCN(Cc3cccc(OCc4ccccn4)c3)CC2)cc1`: the induction is -1.87% (inactive). `O=C(Nc1nnc(SCC(=O)N2CCCCC2)s1)c1ccco1`: the induction is -9.97% (inactive). For the molecule `COC(=O)Cn1cnc2sc(C(=O)OC)c(C)c2c1=O`, the induction was -5.66% (inactive). On to `Cc1ccc2[nH]c(=O)c(CN(CCc3ccccc3)Cc3nnnn3C3CCCCC3)cc2c1`, for which the induction is 71.2% (active). The figure for `COC(=O)[C@H]1CCc2ccccc2N1C(=O)C1CCC1` is -15.3% (inactive).

In the case of `COC(=O)C1=C(C)N(C)C(C)=C(C(=O)OC)C1c1cccc(Br)c1`, the induction is 66.5% (active). Take `COc1ccc(CNC(=O)CCSc2nc(-c3ccco3)cc(C(F)(F)F)n2)cc1OC`: the induction is -21.3% (inactive). For `Cc1cc(-c2cnc(C)nc2C2CCN(C(=O)Cc3ccc(C)s3)CC2)on1`, the induction was -15.1% (inactive).

For the molecule `CC(C)(C)NC(=O)C(=O)NN=C1CCCCCCC1`, the induction is 27.3% (inactive). `O=C(CCSc1nc(-c2ccco2)cc(C(F)(F)F)n1)NC1CCCCC1`: the induction was -7.93% (inactive). On to `CC(C)(C)c1cc(P(=O)(c2ccccc2)c2ccccc2)ccc1O`, for which the induction is 66.9% (active).

Consider `COC(=O)c1sc2[nH]c(=S)n(N)c(=O)c2c1C`, for which the induction was 78.1% (active).

Take `CCOC(=O)C1=C(CNC2CCCCC2)NC(=O)NC1c1cc(C)ccc1C` (centres undefined): the induction is 34.3% (inactive). For the molecule `CCOC(=O)C1=C(C)NC(=O)NC1c1ccccc1` (centres undefined), the induction is 19% (inactive). As to `COc1ccc(S(=O)(=O)NCc2ccc3c(c2)OCO3)c(Cl)c1Cl`, the induction was -0.88% (inactive). The figure for `Cc1ccc(Nc2cc(C)nc3c(C)ccc([N+](=O)[O-])c23)cc1` is 66.4% (active). Turning to `Clc1ccc(C=Nc2ccc3c(c2)Cc2ccccc2-3)c(Cl)c1`, the induction is 6.77% (inactive).

In the case of `CC(=O)C1CC(CC(=O)N[C@H](Cn2nnc3ccccc32)C(C)C)C1(C)C` (some centres undefined), the induction was -25.1% (inactive). The figure for `O=C(c1cc2sccc2n1Cc1ccc(F)cc1)N1CCc2ccccc21` is 63% (active); for `CCCCCCn1c(SCC(=O)c2ccccc2)nc2c1c(=O)[nH]c(=O)n2C` it is -0.64% (inactive). Regarding `O=c1c2ccccc2nc2n1C1(CCCCC1)Cc1ccccc1-2`, the induction was 68.8% (active). In the case of `COCCn1c(=O)n(CC(=O)N2CCN(c3ccccc3F)CC2)c2cccnc21`, the induction is 0.09% (inactive).

In the case of `CCOC(=O)C1=C(CN2CCCCCC2)NC(=O)NC1c1cccc([N+](=O)[O-])c1` (centres undefined), the induction was -9.45% (inactive). On to `c1cncc(-c2nnc3n2C2(CCCCC2)Cc2ccccc2-3)c1`, for which the induction is 16.9% (inactive).

In the case of `COc1ccc(Cc2n[nH]c(=S)n2C)cc1`, the induction was 25.4% (inactive). As to `COc1ccccc1NC(=O)COc1ccc(/C=C/C2=CCN(C)CC2)cc1OC`, the induction is -73.1% (inactive). For `Cc1ccc(/C=N/NC(=O)CSc2ccccn2)o1`, the induction is -4.32% (inactive). Turning to `CS(=O)(=O)N1CCc2cc(C(=O)N3C4CCC3CC(c3ccc(F)cc3)C4)ccc21` (centres undefined), the induction is -36.1% (inactive). For `CCCN(CC)c1nc2c(C)cccn2c(=O)c1/C=C1\SC(=S)N(CCCOC)C1=O`, the induction is 23% (inactive). The figure for `Cn1c(=O)c2c(nc(SCC(=O)Nc3ccccc3N3CCCCC3)n2C)n(C)c1=O` is 67.3% (active) and 23.3% (inactive). Consider `Cn1nnc2cc(NC(=O)Nc3ccc(F)cc3)ccc21`, for which the induction was -20.8% (inactive). As to `CCc1nn(CC(=O)NCc2cccnc2)c(=O)c2cc3ccsc3n12`, the induction was 1.61% (inactive). Take `CCOc1ccc(/C=N/NC(=O)CSc2ccccn2)cc1O`: the induction was 65.8% (active). Turning to `Cc1ccc(-n2c(SCC(=O)Nc3ccc4c(c3)OCO4)nnc2-c2ccoc2C)cc1`, the induction was 64.9% (active). The figure for `Cc1ccccc1C(=O)Nc1ccc(N2CCCCCC2)cc1` is -79.9% (inactive).

Regarding `Cc1cc(NC(=O)CSc2nnc3c4c5c(sc4nc(C(C)C)n23)CCCC5)no1`, the induction was 0.87% (inactive). For the molecule `C=CCNC(=O)CN1CCC(c2ccccc2F)CC1`, the induction was -47.4% (inactive). Regarding `CC1(C)CC2CC(C)(CN2c2ncnc3ccc(Br)cc23)C1` (centres undefined), the induction was 70% (active). For the molecule `CC(C)NC(=S)NN=C1CCCCCCCCCCC1`, the induction is 68.3% (active). Consider `CC1CCN(c2nc3c(c(=O)[nH]2)CCN(Cc2c(O)ccc4ccccc24)C3)CC1`, for which the induction was -22.9% (inactive). Regarding `Cc1ccc(CN(Cc2cc3c(C)ccc(C)c3[nH]c2=O)Cc2nnnn2C2CCCC2)cc1`, the induction was 38.9% (inactive). The figure for `Nc1nc(Br)c2ccccc2c1-c1ccc(F)cc1` is 62% (active).

On to `COC(=O)CSc1nnc(-c2ccc3[nH]c(C)c(C)c3c2)o1`, for which the induction is -58.2% (inactive). In the case of `O=c1c2ccccc2c(-c2ccc(Br)cc2)nn1Cc1ccccc1`, the induction is 71.6% (active). The figure for `Cn1c(C(=O)O)ccc1S(=O)(=O)N(Cc1ccccc1)Cc1ccccc1` is 21.3% (inactive); for `CCCNC(=O)C1COc2ccccc2O1` (centres undefined) it is -4.2% (inactive). With `NC(=O)CNC(=O)C1CCCN(c2ncccn2)C1` (centres undefined), the induction is 14.7% (inactive).

For `O=C(Cc1cccs1)Nc1nnc(-c2ccccc2Cl)s1`, the induction was -20% (inactive). For the molecule `COc1cc(C2C(C#N)=C(N)Oc3c2c(C)nn3-c2ccccc2)ccc1OCC#N` (centres undefined), the induction was -22.9% (inactive).

`CCN(CC)CCN(Cc1cc2cccc(C)c2[nH]c1=O)C(=S)NCCOC`: the induction is -15.8% (inactive). On to `COC(=O)CSc1nc(C2CC2)nc2ccccc12`, for which the induction was 4.21% (inactive).

In the case of `Cc1cc(C)nc(Nc2cc([N+](=O)[O-])ccc2C)n1`, the induction was -8.66% (inactive). As for `Cc1ccc(C(=O)OC2CCCN(C)C2)cc1` (centres undefined), the induction was 11.9% (inactive) and -29.7% (inactive). The figure for `CCOc1ccc(NC(=O)CSc2ncnc3c2sc2ccccc23)cc1` is 78.8% (active). `CSc1ccccc1C(=O)Nc1cccc(C(C)=O)c1`: the induction is 10.1% (inactive). Take `CCC(c1nnnn1C(C)(C)C)N(Cc1ccccc1)Cc1cc2ccc(C)cc2[nH]c1=O` (centres undefined): the induction is 12.1% (inactive). On to `CCC(c1nnnn1C1CCCC1)N(Cc1cccs1)Cc1cc2ccc(C)c(C)c2[nH]c1=O` (centres undefined), for which the induction was 49% (inactive). Regarding `Cc1sc2ncnc(Sc3nc4ccccc4s3)c2c1C`, the induction was 17.8% (inactive).

Turning to `CCOC(=O)C1CCN(C(=O)Nc2c[nH]c3ccc(OC)nc3c2=O)CC1`, the induction was -39.3% (inactive). Turning to `COc1cccc(CN(Cc2ccco2)Cc2cncn2C)c1`, the induction was -1.11% (inactive). Take `Cc1ccc(NC(=O)c2c(NC(=O)CCC(=O)O)sc3c2CCCCC3)cc1`: the induction is 12.1% (inactive) and -20.9% (inactive).

`COc1ccc2nc(C)cc(SCC(=O)Nc3ccccc3Br)c2c1`: the induction was -51.4% (inactive).
